The structures appear in SMILES notation. Unmarked numbers belong to inactive results.

The test system of the first assay is Plasmodium falciparum NF54-HGL (transmission to Anopheles stephensi). In words: percentage of barcode signal found in uninfected mosquitoes (transmission-blocking activity); higher = stronger blocking of transmission to mosquito, active = 80 or more. As to conditions: 10 µM; gametocyte preincubation time 24 h; readout time post-feed 8 days. On the procedure:
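The mixture was fed to Anopheles stephensi in 96-well plates as blood meals tagged with DNA-barcoded Asaia bacteria. Eight days later, mosquitoes were classed infected or uninfected by luminescence (mean + 5 SD of unfed controls). Barcodes were quantified by Luminex MagPlex-TAG in the pooled uninfected and infected Asaia cultures, background-corrected, and the score is % of barcode signal in uninfected mosquitoes = 100*Iu/(Iu+Ii).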
`CCC(=O)Nc1ccccc1C(=O)Nc1ccccn1`: the “percentage of barcode signal found in uninfected mosquitoes” value (shortened to “percentage of barcode signal found”) was 50%. Still for that read-out and setting: the value for `CC(C)N=c1cc2n(-c3ccc(Cl)cc3)c3ccccc3nc-2cc1Nc1ccc(Cl)cc1` was 99.3% (active); that for `N#Cc1ccc(-c2ccc(OCC(N)=O)cc2)cc1` was -1.66%; that for `CCOC(=O)c1cc(-c2csc(Nc3c(C)cc(C)cc3C)n2)on1` was 11.5%. Same read-out and setting: next, `C[C@H]1c2cccc(O)c2C(=O)C2=C(O)[C@]3(O)C(=O)C(C(N)=O)=C(O)[C@@H](N(C)C)[C@@H]3[C@@H](O)[C@@H]21`: 41.2%; `CS(=O)(=O)Cc1nc2ccccc2oc1=O`: 80.3% (active). `O=C(C1CCCCC1)N1CC(=O)N2CCc3ccccc3C2C1` (stereo not given): the “percentage of barcode signal found” value was 51.6%.

For `Cc1nc(-c2ccccn2)nc(NCCc2ccc(S(C)(=O)=O)cc2)c1Cl`, the “percentage of barcode signal found” value was 67%.

As to `O=C(Nc1nc(-c2ccccn2)cs1)C1CC1c1ccccc1F` (stereo not given), the “percentage of barcode signal found” value is 53.8%.

Consider `N=C(N)c1ccc(-c2cc(-c3ccccc3)on2)cc1`, for which the “percentage of barcode signal found” value is 33.2%. On to `COc1cc(NC(C)CCCN)c2ncccc2c1` (stereo not given), for which the “percentage of barcode signal found” value was 48.2%. Consider `CNC(=O)C1Cc2ccccc2N1C(=O)Cc1ccc(F)cc1` (stereo not given), for which the “percentage of barcode signal found” value was 27.5%. On the same count and under the same terms, the value for `O=C1COCc2ccc(Br)cc2N1Cc1ccc(C(F)(F)F)cc1` was 22.4%; that for `CNc1nnc(Sc2cnn(-c3ccccc3)c(=O)c2Cl)s1` was 76.3%. As for `O=S(=O)(c1ccc(Cl)cc1)N1CCN(C(=S)NCc2ccco2)CC1`, the “percentage of barcode signal found” value was 29.2%. Take `CC(=O)Oc1ccccc1C(=O)Nc1ncc([N+](=O)[O-])s1`: the “percentage of barcode signal found” value is 8.87%.

Regarding `COc1ccc(-c2onc(C(F)(F)F)c2-c2ccc(Cl)cc2)c(O)c1`, the “percentage of barcode signal found” value was 25.2%. Regarding `O=C1Nc2ccc(Br)cc2C12NCCc1c2[nH]c2ccccc12` (stereo not given), the “percentage of barcode signal found” value was 27.2%.

As for `O=C(Nc1ccnc(-c2cccnc2)n1)c1cc(C(F)(F)F)cc(C(F)(F)F)c1`, the “percentage of barcode signal found” value is 46.9%. On the same count and under the same terms, next, `CS(=O)(=O)c1cccc(-c2cnc3[nH]cc(-c4ccc(CCC(=O)O)cc4)c3c2)c1`: 29.9%; `CC(C)n1ncc2c(C(=O)NCC(c3cccs3)N3CCOCC3)cc(-c3ccccc3)nc21` (stereo not given): 29.6%. Turning to `O=C(NC1CC1)c1ccc(N2CCC(Cc3ccccc3)CC2)nc1`, the “percentage of barcode signal found” value was 77.8%. Same read-out and setting: the value for `CNC(=O)c1cc(S(=O)(=O)N2CCN(c3ccccn3)CC2)cs1` was 37.8%.

The assay is the same for the next values; noted with them: 20 µM; gametocyte preincubation time 24 h; readout time post-feed 8 days.
On to `Nc1nc2ccc(-c3cncc(Oc4ccc(F)cc4)c3)cc2[nH]1`, for which the “percentage of barcode signal found” value was 99.4% (active). On to `COc1ccc(Oc2ccc([C@@H](C)N(C)c3ncc4c(N)nc(N)nc4n3)cc2)cc1`, for which the “percentage of barcode signal found” value is 72.1%.

Consider `CCN(CC)C(=O)N1CCN(C)CC1`, for which the “percentage of barcode signal found” value was 4.35%. Turning to `CCOc1ccc(OCC(=O)Nc2cc(C)cc(C)c2)cc1`, the “percentage of barcode signal found” value is 17.5%. Still for that read-out and setting: next, `CS(=O)(=O)N1CCC(Cn2nc(Cc3cccc4ccccc34)c3c(N)ncnc32)CC1`: 28.2%; `CN1CCN(c2nccc3[nH]c(-c4cccc(F)c4)cc23)CC1`: -0.815%. As to `O=C(Nc1cccc(-c2ccc(NCCCN3CCCC3)nc2)c1)c1ccccc1`, the “percentage of barcode signal found” value was 29.8%. As for `Cc1nn(C(=O)Nc2cccc(C(F)(F)F)c2)c(C)c1Sc1ncccn1`, the “percentage of barcode signal found” value is 2.49%. With `O=C(C1CCN(c2cc(-n3cccc3)ncn2)CC1)N1CCc2ccccc2C1`, the “percentage of barcode signal found” value is 26.4%.

Take `COc1ccc2nc(C)cc(OCC(=O)Nc3ccccc3OC)c2c1`: the “percentage of barcode signal found” value was 5.42%. On to `CC1=Nc2ccc(Cl)cc2C(c2ccccc2)N1CCNC(=O)CN(C)C` (stereo not given), for which the “percentage of barcode signal found” value is 71.2%. As for `CCOC(=O)c1c(NC(=O)c2c(F)c(F)c(F)c(F)c2F)sc(C(N)=O)c1C`, the “percentage of barcode signal found” value was 60.8%. Consider `C[C@H](C(N)=O)N1CCCC[C@@H]1c1ccc(OCc2cccc(F)c2)cc1`, for which the “percentage of barcode signal found” value was 17.3%. On to `CN1CCCN(C(c2ccccc2)c2ccc(Cl)cc2)CC1` (stereo not given), for which the “percentage of barcode signal found” value was 25.1%. In the case of `Cc1cnc(N2CCN[C@@H](Cc3ccccc3)C2)nc1Oc1ccc(-n2ccnc2)cc1`, the “percentage of barcode signal found” value was 87% (active). On the same count and under the same terms, next, `CC(=O)Nc1ccc(-c2noc(CC3CCCN(Cc4cccc(F)c4C)C3)n2)cc1` (stereo not given): 0.0253%; `Cc1cccc(-c2nc(Nc3ccncn3)c3sccc3n2)n1`: 91.4% (active).

These data come from the supplement of paper PMC8726507.
